Source: PubChem
Hits are enriched below; roughly 1% of the tested compounds scored in any of these assays.
USP2a inh: inhibitors of human ubiquitin-specific protease USP2a; actives 0.01% (n = 330,000); USP2 core, Ub-CHOP2 coupled fluorogenic reporter, 485/531; Potency, µM (top dose mostly 38.3 µM), for the others: at the highest dose activity change, negative = inhibition, actives largely listed as inhibitors; O75604;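 also: plate controls were DMSO wells for no effect and full inhibition by NEM control for full effect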
Target sequence (O75604 whole entry, looked up): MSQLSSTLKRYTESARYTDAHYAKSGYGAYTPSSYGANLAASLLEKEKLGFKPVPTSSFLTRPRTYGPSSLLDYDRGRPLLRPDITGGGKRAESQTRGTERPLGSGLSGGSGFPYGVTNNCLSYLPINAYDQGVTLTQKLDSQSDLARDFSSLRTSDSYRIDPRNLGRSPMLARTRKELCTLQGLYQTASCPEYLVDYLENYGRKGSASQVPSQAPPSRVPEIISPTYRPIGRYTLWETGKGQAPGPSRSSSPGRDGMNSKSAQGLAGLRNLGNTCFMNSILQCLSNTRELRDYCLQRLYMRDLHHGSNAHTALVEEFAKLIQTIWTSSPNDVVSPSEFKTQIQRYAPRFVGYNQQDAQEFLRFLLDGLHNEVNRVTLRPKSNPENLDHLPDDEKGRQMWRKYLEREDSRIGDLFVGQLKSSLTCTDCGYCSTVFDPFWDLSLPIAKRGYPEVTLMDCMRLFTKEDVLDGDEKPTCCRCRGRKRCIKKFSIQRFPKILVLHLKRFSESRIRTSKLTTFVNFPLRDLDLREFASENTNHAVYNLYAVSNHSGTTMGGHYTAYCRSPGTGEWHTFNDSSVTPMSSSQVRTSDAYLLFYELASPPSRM
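Cell-free coupled assay: 10nM USP2 core preincubated 30min RT with compound in Tris-HCl pH 8.0/CaCl2/CHAPS buffer, then 25nM Ub-CHOP2 and 25nM reporter substrate; fluorescence (Ex 485/Em 531) read after 60min RT, normalized to NEM inhibition, concentration-response curves fitted.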
rTrxR1 inhibitor: inhibitors of rat thioredoxin reductase 1; Potency, µM (series often up to 114 µM), for the others: at the top dose activity change, negative = inhibition, hits mostly inhibitors; actives 1% (n = 390,000); O89049; recombinant rTrxR1, NADPH fluorescence consumption, selenite substrate; also: nearly all actives have a fitted effect of over 65% in size
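Rat TrxR1 (90 nM in the dispensed reagent) was pre-reduced with 400 uM NADPH for 5 min at room temperature, then incubated with compound for 15 min. After 400 uM selenite was added, NADPH fluorescence (Ex 340/Em 450 nm) was followed for 8 min.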
TrxR1 substrate: rat thioredoxin reductase 1 substrate activity | purified TrxR1 substrate turnover, NADPH consumption readout | AID 588456 | actives 0.01% (n = 390,000) | Potency, µM (highest dose often 114 µM), inactives show top-dose activity change, negative = substrate turnover; also: nearly all actives have a fitted effect of over 50% in size
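Rat TrxR1, dispensed at 90 nM, was prereduced with 400 uM NADPH (final) for 5 min at ~22 deg C, then incubated with compound 15 min before 400 uM selenite. A first-read NADPH fluorescence drop versus no-compound background flagged substrates.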
Eya2 inh: blocks the phosphatase activity of human Eya2. O00167. Potency, µM (doses to about 76.9 µM), for the others: top-dose activity, negative = inhibition, actives largely listed as inhibitors. recombinant Eya2, OMFP fluorescence dephosphorylation (OMFP is methylfluorescein phosphate). actives 0.006% (n = 330,000)
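Eya2 (0.2 uM) preincubated 10 min at ambient with compound, then OMFP substrate added at 50 uM; 10 min reaction in 50 mM HEPES pH 7.5, 50 mM NaCl, 5 uM MgCl2, 0.05% BSA, 1 mM DTT. Fluorescence read at Ex 485/Em 525 nm.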
GALK inhibitor: galactokinase (human) inhibition. P51570. Purified GALK, Kinase-Glo residual ATP luminescence. Potency, µM (top dose mostly 57.5 µM), inactives show at the highest dose activity change, negative = inhibition, most hits filed as inhibitors. actives 0.007% (n = 270,000). AID 1868
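GALK at 5 nM final was combined with compound, 35 uM ATP and 100 uM galactose in HEPES pH8.0 with MgCl2 and DTT. The reaction ran one hour at room temperature before luminescent ATP detection.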
RGS4 inh: blocks human RGS4-accelerated GTP hydrolysis; P49798; Transcreener GDP fluorescence polarization, RGS4-accelerated GTP hydrolysis; Potency, µM (highest dose often 114 µM), for inactives: top-dose activity change, negative = inhibition, most hits filed as inhibitors; actives 0.039% (n = 390,000); also: nearly all actives have a fitted effect of over 75% in size
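MLSMR compounds (23 nl, pin-transferred) preincubated 10 min at room temperature with a 500nM (2x) first reagent, then RGS4 at 900nM (2x) plus Transcreener GDP mix added; fluorescence polarization (620/688 nm) read before and after 90 min at 30 °C.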
Starred values were filed as active, the others as inactive; i = inactive; ? = inconclusive; nt = no result shown; ! = not confirmed by another sample; [ ] = dose if it differs, or a comment. Calls follow the shape of the dose curve; as a rule, active = well fitted curve in the direction sought with a large enough effect; inconclusive = small, poorly fitted or top-dose-only effect, or another doubt; inactive = no such curve, though single readings can be large; an effect the other way counts as inactive or inconclusive. Unless noted, % is scaled to controls: 0 for no effect and ±100 for the full control effect; potency is read from the fitted curve at half-maximal effect.

SMILES	USP2a inh	rTrxR1 inhibitor	TrxR1 substrate	Eya2 inh	GALK inhibitor	RGS4 inh
COc1ccc(CNC(=O)c2cnn3c(C)c(Cc4ccc(F)cc4)c(C)nc23)cc1	nt	60%[57.1 µM]	38%[57.1 µM]	nt	nt	11%
C[N+](C)(C)CC#CCOC(=O)Nc1cccc(Cl)c1	nt	2.7µM*	13%[57.1 µM]	-7%	nt	-14%[56.9 µM]
NC(=O)CSc1nc2cc(S(=O)(=O)N3CCOCC3)ccc2o1	-2%	-2%[2.29 µM]	6%[57.1 µM]	-12%	nt	?
Oc1ccc2c3c1O[C@H]1c4oc5ccccc5c4C[C@@]4(O)C(C2)N(CC2CC2)CC[C@]314	nt	nt	nt	nt	nt	i
COc1ccc(CN2CCNCC2)cc1	0%	35µM*	-1%	-6%	6%	-19%
O=C1NC(=O)N(c2ccccc2)C(=O)/C1=C\c1ccc2c3c(cccc13)CC2	2%	nt	nt	0%	0%	nt
Cc1ccc(-n2c(-c3nn(C)c(C)c3Cl)n[nH]c2=S)cc1	3%	40µM*	-11%	9%	0%	-6%[11.4 µM]
CN1CC[C@@]2(C)c3cc(O)ccc3N(C)C12 (stereo partly specified)	nt	16%	1%[57.1 µM]	-22%	nt	21µM*
NC(N)=Nc1ccc2[nH]c3c(c2c1)C[C@@]1(O)[C@H]2Cc4ccc(O)c5c4[C@@]1(CCN2CC1CC1)[C@H]3O5	0%	27µM*	20%[57.1 µM]	4%	nt	24µM*
C/C=C1/C[C@@H](C)[C@@](C)(O)C(=O)OCC2=CCN3CC[C@@H](OC1=O)[C@@H]23	nt	?	1%	nt	nt	0%
N#CC(C#N)=NNc1ccc([N+](=O)[O-])cc1	-1%	22µM*	?	-20%	nt	-22%
C/C1=C\[C@@H](C)C/C=C/[C@H]2[C@@H]3O[C@]3(C)[C@@H](C)[C@H]3[C@H](Cc4c[nH]c5ccccc45)NC(=O)[C@]32C(=O)/C=C/C(=O)[C@@H]1O	1%	?	2%	-1%	5%	?
Cc1ccc(-c2[nH]c(=S)[nH]c(=O)c2C#N)cc1	0%	?	-13%	-4%	1%	-41%
CC(C)c1ccc(N2C(=O)NC(=O)/C(=C\C=C\c3ccco3)C2=O)cc1	8%	-22%	-5%	17%	-1%	?
CCCC(=O)NC(Oc1ccccc1Cl)C(Cl)(Cl)Cl (stereo unspecified)	3%	16µM*	4%	3%	-2%	-9%
COc1ccccc1N1C(=O)NC(=O)/C(=C/c2ccc3c4c(cccc24)CC3)C1=O	1%	8.9µM*	83%	-3%	-1%	?
NC(N)=NCCC[C@H](N)C(=O)O	nt	16%[57.1 µM]	9%[57.1 µM]	-3%	nt	2%[56.9 µM]
COc1ccc(CNC(=O)/C=C\c2ccc3[nH]cc(CCN(C)C)c3c2)cc1	nt	nt	nt	nt	nt	i
COC(/C(C)=C/C=C/C(C)=C/c1coc(C)n1)C(C)C1CC(O)C2(C)OC2C=CC(C)C2CC(CC(=O)O2)CC2OC2C(=O)O1 (stereo unspecified)	nt	10µM*	1%	nt	nt	-22%
NCC(=O)c1ccc(Cl)c(Cl)c1	nt	19%	3%	nt	nt	nt
CN1C(=O)/C(=C/c2cccn2-c2ccc3ccccc3c2)C(=O)NC1=S	-10%	?	-7%	-22%	-1%	?
O=C(CN1CCOCC1)c1cccc2ccccc12	4%	18µM*	-3%	2%	-3%	-8%
O=C1/C(=C/c2ccc(N(CCCl)CCCl)cc2)Cc2ccccc21	nt	2%	-1%	nt	nt	nt
COc1ccccc1C=C1C(=O)NC(=S)NC1=O	nt	?	8%	nt	nt	?
CCN1C(=O)C(=C/C=C/c2ccco2)C(=O)N(CC)C1=S	2%	4.5µM*	-1%	24%	0%	?
CCCc1[nH][nH]c(=O)c1C(c1ccc(Cl)cc1)C(C#N)C#N (stereo unspecified)	4%	3.2µM*	6%	-14%	-5%	?
C=CCN1CCc2cccc3c2[C@H]1Cc1ccc(O)c(O)c1-3	-1%	20µM*	18%[57.1 µM]	-8%	-2%	?
COc1ccccc1-n1c(O)c(/C=N/NC(=S)Nc2ccccc2)c(=O)[nH]c1=S	1%	10µM*	2%	13%	1%	?
O=C1NC(=S)NC(=O)C1=Cc1cccn1-c1ccc(O)cc1	10%	20µM*	1%	-9%	-9%	-118%
